The record followed here is ChEMBL document CHEMBL4513216, “Probing the Open Global Health Chemical Diversity Library for Multistage-Active Starting Points for Next-Generation Antimalarials” (ACS Infect Dis, 2020).

Out of some 69,000 compounds screened, about 8,600 (12%) showed an effect of 50% or more. For the sample, strong results were picked, then their nearest neighbours and some compounds at random.

In this assay the test system is Plasmodium berghei. Description: Screen against P. berghei liver stage (PbLuc), transformed with Luciferase, at 10uM. As to conditions: tested at 10 uM. The class given is functional, HepG2.
Turning to `O=C(CCc1nc(C2CC2)no1)c1ccc(F)c(F)c1`, the INHIBITION came to -2.43%. Then `Oc1cccc(CNC2CCN(CCc3ccncc3)CC2)c1`, with 4.48%. Regarding `c1ccc2c(c1)CCN(c1nc(N3CCOCC3)c3nn[nH]c3n1)C2`, the INHIBITION worked out at 54%. In the case of `O=S(=O)(NCc1ccccc1Cn1cncn1)N1CCCCC1`, the INHIBITION stood at 25.1%. To `Cc1noc([C@@H]2C[C@@H]3CCN(CC4CCOCC4)C[C@H]3O2)n1` belongs -23.4%; to `O=S(=O)(CC1CCCCO1)Nc1cnn(Cc2ccccc2)c1` (centres undefined), 33.7%.

Turning to `COc1ccc(-c2n[nH]c(C)c2CC(=O)NCC2CCCO2)cc1` (centres undefined), the INHIBITION worked out at 39.7%. To `O=C(NC1CC1)c1ccnc(N2CCOC(c3ccc(Cl)cc3)C2)c1` (centres undefined) belongs 67.7%. Then `CCN(CC1CCOC1)C(=O)Nc1ccc(N2CCOCC2)nc1` (centres undefined), with 36.05%; and `CC(C)C(=O)NS(=O)(=O)c1ccc(C#N)cc1C(F)(F)F`, with -4.94%; and `COCCC(=O)N1CCC2(COCc3cnc(NCC4CC4)nc32)C1` (centres undefined), with 61.5%. Consider `COCC1CN(Cc2ccc(C)s2)Cc2nnn(C)c21` (centres undefined), for which the INHIBITION is 21.4%.

Consider `COc1ccccc1OC1CN(C(=O)c2ccccc2C(C)=O)C1`, for which the INHIBITION was determined as 65.7%.

On to `CN1CCN(CC(C)(C)C)CC1CCO` (centres undefined), for which the INHIBITION is listed as -1.26%. Then `Cn1ccnc1C(=O)NC[C@H]1OC[C@@H]2CCN(S(C)(=O)=O)C[C@@H]21`, with 52.1%. `CC(C)CC(=O)N1CCC2(CC1)OC(C(N)=O)Cn1ccnc12` (centres undefined): the INHIBITION came out at 7.7%.

In the case of `COc1cccc(C2CCCN2Cc2nnnn2C2CC2)c1` (centres undefined), the INHIBITION is 51.6%. As for `CC(NC(=O)c1cccc[n+]1[O-])c1ccc2c(c1)CCC(=O)N2` (centres undefined), the INHIBITION is given as 62.6%. In the case of `Cc1c(C(=O)N2CCCC(C(=O)c3nccn3C)C2)c[nH]c(=O)c1C#N` (centres undefined), the INHIBITION is 25.1%.

As for `Cn1cc(C[C@H]2[C@H](N3CCOCC3)CCN2C(=O)c2ccc[nH]2)cn1`, the INHIBITION is 55.5%. Then `Cc1ccc(S(=O)(=O)CCC(=O)NCc2nnc3n2CCC3)cc1`, with -2.34%; and `O=C(CN1CCCS1(=O)=O)Nc1ccc(OC2CCCC2)cc1`, with -5.94%.

Take `O=C1COC2(CCN(C(=O)c3ccoc3)CC2)CN1Cc1cccnc1`: the INHIBITION is 0.112%. In the case of `Cc1nn(C)cc1-c1cc(C(F)(F)F)nc(NC2CCN(C)CC2)n1`, the INHIBITION was 40.5%. To `CC(C)Oc1cccc(F)c1C(C(=O)O)N1CCCN(C)CC1` (centres undefined) belongs 28.2%; to `O=C(c1ccc(F)cc1)N(CCCO)S(=O)(=O)c1cccs1`, 67.4%. With `Cc1nc(Nc2nccs2)cc(C2CCCN2)n1` (centres undefined), the INHIBITION stood at 5.05%. Then `COc1ccc(S(=O)(=O)NCC(O)c2sccc2C)cc1C` (centres undefined), with 6.34%. For `CCOCC1c2c(ncn2C)CCN1C(=O)c1ccoc1` (centres undefined), the INHIBITION was -3.17%. Then `CN(C)c1ccc(CN2CCC(C(O)Cc3ccccc3)CC2)cn1` (centres undefined), with -42.8%.

Turning to `COc1ccc(CNC(C)Cn2cccn2)c(OC)c1OC` (centres undefined), the INHIBITION is reported as 25.1%.

In the case of `CCc1cc(CNC(=O)Nc2cc(F)ccc2N2CCCCC2)on1`, the INHIBITION turned out to be 26.6%. As to `CN(C)CCN1CCC2(CCCN(C(=O)C3CCC3)C2)CC1`, the INHIBITION is on record as 33%. For `COc1ccc2c(c1)OCC(CNC(=O)c1cc[nH]c1C)C2` (centres undefined), the INHIBITION is reported as -3.83%. Then `COCC(=O)N1CC[C@@H]2O[C@@H](C)C[C@H]2C1`, with 10.1%; and `CN(C(=O)c1ccnn1C)[C@@H]1CCC[C@@H](Oc2ccccc2)[C@@H]1O`, with 34%; and `CN(Cc1ccccc1OC(F)(F)F)C(=O)C1CC1`, with 82.7%. Turning to `COc1cccnc1NC(=O)COc1c(C)cccc1C`, the INHIBITION was found to be 36.5%. To `Cc1cccc(COc2ccc(C(C)NC(=O)CNC(N)=O)cc2)c1` (centres undefined) belongs 40.7%; to `Cc1nc(-c2nnc[nH]2)sc1C(=O)N1CCCC1CC(C)(C)C` (centres undefined), -10.2%; to `CCOc1ccc(C(=O)N2CCCC2Cn2cc(C)cn2)cn1` (centres undefined), 28.55%. To `CCOCC1CN(CCN(C)C)Cc2cnn(CC3CCCC3)c21` (centres undefined) belongs 41.2%; to `CCCS(=O)(=O)N1CCC2(CCCN(c3ncc(F)cn3)C2)C1` (centres undefined), 41%; to `COc1cc(C(=O)N(Cc2ccco2)C2CC2)cc(OC)c1OC`, 53.4%. Take `Cc1nc(C(C)NC(=O)c2cn(Cc3ccc(Cl)cc3)nn2)n[nH]1` (centres undefined): the INHIBITION amounted to 39.9%. To `CN1[C@@H](C(=O)NCC2CC2)C[C@H]2CN(Cc3ccsc3)C[C@H]21` belongs -14.7%; to `Cn1nc(Cn2cccc2)c2c1CN(Cc1ccsc1)C2`, -5.08%; to `CN(Cc1noc(C2CC2)n1)C1CCN(CCS(C)(=O)=O)C1` (centres undefined), -24.2%. Then `CCc1nnc(Nc2cccc(C3CCN(CC4CC4)CC3)n2)s1`, with 14.7%. With `COc1cc(CN(Cc2ccccn2)CC(C)C)cc2c1OCO2`, the INHIBITION amounted to 36.2%. Turning to `CN(C)S(=O)(=O)N1CCC2(CC1)CC(OCC1CC1)CO2` (centres undefined), the INHIBITION is reported as 28.2%. In the case of `COc1ccc(CCNC(=O)NCc2cccc(C(N)=O)c2)cc1OC`, the INHIBITION is reported as 37.4%. As for `COc1nn(C)cc1C(=O)N1CCC(c2ccccc2)C1` (centres undefined), the INHIBITION is 11.8%. In the case of `Fc1cnc(N2C[C@@H](OCC3CCOCC3)[C@H]3OCCC[C@H]32)nc1`, the INHIBITION is on record as 44.4%.
